Out of some 52,000 compounds screened, about 4,300 (8.3%) were called active. Rule as the data show it: active = survival mostly below about 52% (no sharp cut-off); inactive = mostly above about 56%. Many of the other results were omitted from the sample, so actives are more common in it than they were.

Data on 98 compounds can be found in PubChem BioAssay AID463173 (ICCB-Longwood Screening Facility, Harvard Medical School, 2010).

The subject of this assay is DeltatarO mutant. Description: S. aureus survival, RN4220 and DeltatarO strains – OD600, teichoic acid synthesis inhibitors, primary screen (AID 463173). Particulars: S. aureus RN4220 wild type/DeltatarO growth, OD600, 18 h, hits give low values, screened at 18.75 µg/mL (by protocol).
In the case of `CC(=O)Nc1ccc(S(=O)(=O)Nc2ccc(-c3cn4c(C)csc4n3)cc2)cc1`, the survival is 89% (inactive). As to `COc1ccc(-c2cc(C(F)(F)F)nc(NCCc3ccccc3)n2)cc1OC`, the survival was 63% (inactive). Consider `COc1ccc(OC)c(NC2=C(c3ccccc3)C(=O)c3ccccc32)c1`, for which the survival is 62% (inactive). `O=C(c1ccc(F)cc1)n1nc(-c2ccc(Cl)cc2)nc1NCc1ccco1`: the survival was 70% (inactive). In the case of `CCc1nnc(SCc2ccc(F)cc2Cl)c2cc3sccc3n12`, the survival is 80% (inactive). `CCOc1cc(CNC(=O)c2cc(-c3ccccc3)n[nH]2)cc(OCC)c1OCC`: the survival was 98% (inactive). As for `CCOc1ccc(CNC(=O)CCCn2c(=O)c3cccn3c3ccccc32)cc1`, the survival is 55% (inactive). As for `CCC(=O)N1c2ccc(S(=O)(=O)CCC(=O)NCc3cccc(OC)c3)cc2CC1C` (stereo not drawn), the survival is 102% (inactive). Take `Cc1ccc2nc(-c3ccc(Cl)c(NC(=O)c4cccnc4)c3)oc2c1`: the survival is 126% (inactive). The result for `O=C(Nc1nc2ccc(F)cc2s1)c1nc(S(=O)(=O)Cc2ccccc2)ncc1Cl` reads 17% (active); that for `CCCCN(C)CC(O)Cn1cc(/C=C/C(=O)c2ccc(OCC)cc2)c2ccccc21` (stereo not drawn), 6% (active); that for `CCOc1cc(C2NC(=O)c3c(sc4c3CCN(C)C4)N2)ccc1OC(=O)c1ccc(F)cc1` (stereo not drawn), 56% (inactive). Turning to `O=c1c2sccc2n(Cc2cc(=O)n3ccccc3n2)c(=O)n1-c1cccc(C(F)(F)F)c1`, the survival was 52% (inactive). For the compound `Cc1c(C(=O)NCc2cccc(Cl)c2)sc2ncnc(N(C)C3CCCCC3)c12`, the survival is 101% (inactive). As to `Cc1nc(SCC(=O)Nc2ccccc2C)cc(-c2ccccc2)n1`, the survival is 53% (inactive). On to `Cc1ccc(-n2ncc(C(=O)NCCN3CCOCC3)c2C2CCN(C(=O)OC(C)(C)C)CC2)c(C)c1`, for which the survival was 37% (active). Regarding `Cc1ccc2nc(Cl)c3cc(C(=O)N4CCCC(C)C4)sc3c2c1` (stereo not drawn), the survival is -7% (active). Turning to `CCCCSCCCNC(=O)CN1C(=O)COc2ccc(S(=O)(=O)N3CCCC3)cc21`, the survival was 66% (inactive). As for `Cc1ccc(-n2ncc(C(=O)NCCN3CCc4ccccc4C3)c2C2CCN(C(=O)OC(C)(C)C)CC2)cc1C`, the survival is 99% (inactive). In the case of `CC1CCc2c(nc3ncnn3c2NCCN(C)C)C1` (stereo not drawn), the survival is 88% (inactive).

Take `COc1cc(CN2CCc3nc(N4CCN(c5ccccc5F)CC4)ncc3C2)ccc1OC(C)C`: the survival is 118% (inactive).

With `CCc1ccc(CNCc2c(C(=O)O)n(Cc3ccc(C)cc3)c3cc(C)ccc23)cc1`, the survival is 14% (active). With `Cc1nn(C(=O)c2ccccc2)c(C)c1S(=O)(=O)N1CCCCCC1` the figure was 89% (inactive); with `O=C(C1CCN(S(=O)(=O)c2ccc(Br)s2)CC1)N1CCN(c2cccc(Cl)c2)CC1`, 76% (inactive); with `COc1ccc2c(c1)c1c(c(=O)n(CCc3ccccc3)c(=O)n1Cc1cccc(C)c1)n2C`, 70% (inactive). With `CC(C)N(C(C)C)S(=O)(=O)c1ccccc1`, the survival is 100% (inactive). With `Cc1cccc(NC(=O)CSc2cn(CC(=O)N3CCOCC3)c3ccccc23)c1`, the survival is 82% (inactive). For the compound `NC(=O)CN(C1CCCCC1)S(=O)(=O)c1ccc(Br)cc1`, the survival was 96% (inactive). As to `Cc1cccc(C(c2sc3nc(-c4ccco4)nn3c2O)N2CCN(c3ccccc3)CC2)c1` (stereo not drawn), the survival was 76% (inactive).

Regarding `CCOC(=O)c1c(C)sc(-c2c(-c3ccc(OC)c(F)c3)[nH]c3c2c(=O)[nH]c(=O)n3C)c1O`, the survival was 117% (inactive). With `CNC(=S)N(Cc1ccco1)Cc1cc2ccc(C)cc2[nH]c1=O`, the survival was 99% (inactive).

As to `CCOC(=O)N1CCN(C(=O)c2c(C)nn(-c3cccc(C)c3)c2-n2cccc2)CC1`, the survival was 20% (active). For the compound `Cc1ccc(Cl)cc1N1CCN(C(=O)c2c(C)oc3ncnc(N4CCCCC4)c23)CC1`, the survival is -4% (active). The result for `O=C(CSc1ccccc1)NCc1ccc2c(c1)CCN2C(=O)c1ccc(F)cc1` reads 88% (inactive); that for `CCc1ccc2[nH]c(=O)c(C(c3nnnn3C3CCCC3)N(Cc3ccccc3)Cc3ccco3)cc2c1` (stereo not drawn), 104% (inactive); that for `COc1ccc(C2C(=O)N(C3CCC(C)CC3)CC(=O)N2C2CCCCC2)cc1OC` (stereo not drawn), 76% (inactive). With `CC1(C(=O)NC2CCCCC2)Cc2ccccc2C(=O)N1Cc1ccccc1Cl` (stereo not drawn), the survival is 43% (active).

For `O=C(O)CC(NC(=O)Cc1ccccc1)c1ccccc1` (stereo not drawn), the survival is 99% (inactive). In the case of `Fc1ccc(-c2noc3ncnc(NCc4ccc(Cl)cc4)c23)cc1`, the survival is 84% (inactive). Regarding `CCCCOC(=O)c1ccc(NC(=O)/C(C#N)=C/c2ccc(C)o2)cc1`, the survival was 49% (active). With `O=C(NCC1CCCO1)Nc1c[nH]c2c(Cl)cccc2c1=O` (stereo not drawn) the figure was 97% (inactive); with `CCCCN(Cc1ccccc1)S(=O)(=O)c1ccc2c(c1)CC(C)N2C(=O)CC` (stereo not drawn), 99% (inactive).

As to `CCOC(=O)Cn1c(-c2cccs2)cc2cc(Cl)ccc21`, the survival was 59% (inactive). With `COc1ccc(C(=O)Oc2c(Sc3ccc(C)cc3)c(C)nn2C(C)(C)C)c(OC)c1` the figure was 49% (inactive); with `CCCCc1ccc(NC(=O)CSc2nc(=O)[nH]c3c2CCCC3)cc1`, 74% (inactive); with `Cc1ccc2c(c1)C(=O)C(=O)N2Cc1ccc(OCCC(C)C)cc1`, 93% (inactive). With `CCOC(=O)c1c(C)n(CCNC(C)=O)c2cc(Br)c(OC)cc12`, the survival is 106% (inactive). On to `Cc1ccccc1NC(=O)Cn1nc(-c2ccc(F)cc2)c2cnc3ccccc3c21`, for which the survival was 25% (active). As to `COc1ccccc1CNC(=O)COCc1cc(-c2ccc3c(c2)OCO3)on1`, the survival was 25% (active). Regarding `COc1ccccc1OCC(=O)Nc1nc2c(s1)CC(C)CC2` (stereo not drawn), the survival was 69% (inactive). For `COc1cccc(C(=O)N(Cc2ccc(N(C)C)cc2)Cc2ccco2)c1`, the survival was 69% (inactive). As for `COc1cc2c(cc1NC(=O)C(C)Oc1ccc(Cl)cc1Cl)oc1ccccc12` (stereo not drawn), the survival is 38% (active). `COc1ccc(C)cc1-n1nnc(C(=O)Nc2cccc(SC)c2)c1C`: the survival is 86% (inactive). As to `O=C(Cn1nc(Cc2cccnc2)c2ccccc2c1=O)Nc1cccc(C(F)(F)F)c1`, the survival was 54% (inactive).

Regarding `Cc1cccc2sc(N(Cc3cccnc3)C(=O)CCOc3ccccc3)nc12`, the survival was 82% (inactive).

`COc1ccc(NC(=O)Cn2c(=O)oc3cc(S(=O)(=O)NC4CCCC4)ccc32)cc1OC`: the survival was 93% (inactive). `CCc1nnc2c(Nc3cccc(C(C)=O)c3)nc3ccccc3n12`: the survival is 92% (inactive).

For `Cc1ccc(CNC(=O)C2CCN(c3nn4cc(-c5ccc(F)cc5)nc4s3)CC2)cc1`, the survival is 87% (inactive). Regarding `COc1ccc(CCn2c3c(c(=O)[nH]c2=O)C(NC(=O)c2ccc(C(C)(C)C)cc2)(C(F)(F)F)C(=O)N3)cc1OC` (stereo not drawn), the survival was 91% (inactive).

On to `COc1cccc(NC(=O)C(Cc2ccccc2)N2Cc3ccccc3C2=O)c1` (stereo not drawn), for which the survival is 66% (inactive). In the case of `CCC1CN(C(=O)N2CCC(C(=O)NCCc3ccc(OC)c(OC)c3)CC2)c2ccccc2O1` (stereo not drawn), the survival was 74% (inactive). As to `Cc1cccc(CNC(=O)C2CCN(c3nnc(-n4c(C)ccc4C)s3)CC2)c1`, the survival is 95% (inactive).

Take `COc1ccc(OCc2ccc(-c3nc(C#N)c(N4CCCCC4)o3)o2)cc1`: the survival was 42% (active). `CSc1ncc(C(=O)NCc2cccc(F)c2)c(-c2ccccc2)n1`: the survival is 70% (inactive). Regarding `Cc1c(C(=O)N2CCC(c3nc4ccccc4s3)CC2)oc2cc(Br)ccc12`, the survival is 107% (inactive). With `Cc1ccc(CCNC(=O)c2sc3ncccc3c2-n2c(C)ccc2C)cc1`, the survival was 64% (inactive). As to `Cc1csc(-c2cc3ccccc3oc2=O)n1`, the survival was 85% (inactive). Take `CCSc1ncc(Cl)c(C(=O)Nc2sc(C(C)=O)c(C)c2C(=O)OC)n1`: the survival is 72% (inactive).

As to `COc1ccc(-c2cn3c(n2)sc2cc(C(=O)Nc4cccc(SC)c4)ccc23)cc1`, the survival is 59% (inactive). With `CCOCCCN1C(=O)c2[nH]nc(-c3ccccc3O)c2C1c1ccc(CC)cc1` (stereo not drawn) the figure was 39% (active); with `CCOC(=O)c1c(C)oc2ccc(N(C(=O)c3ccncc3)S(=O)(=O)c3ccc(CC)cc3)cc12`, 60% (inactive). As to `Cc1cc(C)cc(N2C(=O)CC(c3ccc(C(F)(F)F)cc3)C3=C2COC3=O)c1` (stereo not drawn), the survival was 72% (inactive). The result for `CCC(Oc1ccc(F)cc1)C(=O)Nc1nc2c(s1)CCCC2` (stereo not drawn) reads 83% (inactive); that for `O=C(Cn1c(SCCOc2ccc(Cl)cc2)nc2ccccc21)N1CCCCC1`, 50% (inactive). As for `COc1cc(C(=O)Nc2nc3c(s2)Cc2c(Br)ccc(OC)c2-3)cc(OC)c1OC`, the survival was 36% (active). `COC(=O)c1cnc(N2CCN(c3ccccc3F)CC2)c2ccccc12`: the survival is 86% (inactive). In the case of `CC(C)c1ccc(Nc2c(-c3ccco3)nc3ccccn23)cc1`, the survival was 42% (inactive). Regarding `COc1cc(OC)c(NC(=O)NCc2ccc3c(c2)CCN3C(C)=O)cc1Cl`, the survival was 124% (inactive). In the case of `CCOc1ccccc1C(=O)Nc1cccc(-c2nc3ccccc3s2)c1`, the survival is 41% (active). With `Cc1cc(NC(=O)c2ccc(-c3ccc(Cl)cc3)o2)cc(-c2nc3ncccc3o2)c1O` the figure was 88% (inactive); with `CN(c1ccc(C(=O)NCC2CCCO2)cc1)S(C)(=O)=O` (stereo not drawn), 74% (inactive); with `CCOC(=O)c1ccc(NC(=O)C(CC)Sc2nc3ccncc3[nH]2)cc1` (stereo not drawn), 128% (inactive). As for `CCC(Sc1nc2nccnc2c(=O)n1Cc1ccc(F)cc1)C(=O)NC1CCCCC1` (stereo not drawn), the survival is 42% (active). Regarding `Cc1cc(C)cc(NCc2nnc3n2CCCCC3)c1`, the survival is 89% (inactive). Take `O=C(CCCn1c(=O)[nH]c2ccccc2c1=O)NCc1ccccc1Cl`: the survival was 123% (inactive). Regarding `O=C(NCCO)c1nc2ccccc2s1`, the survival is 73% (inactive).

For the compound `Cc1ccc(CNC(=O)CCCn2c(=O)c3ccccc3n(CC(=O)Nc3ccc(C)cc3)c2=O)cc1`, the survival was 89% (inactive). As for `CN(C(=O)CSc1nc(-c2ccco2)cc(C(F)(F)F)n1)c1ccccc1`, the survival is 92% (inactive). With `Cc1cccc(CS(=O)(=O)c2ncc(Cl)c(C(=O)NCc3ccccc3)n2)c1` the figure was -1% (active); with `Cn1c(=O)sc2cc(NS(=O)(=O)c3ccc(C(C)(C)C)cc3)ccc21`, 92% (inactive); with `O=C(/C=C/c1ccc(F)cc1)Nc1nc2n(n1)C(c1ccc(Cl)cc1)C=C(c1ccccc1)N2` (stereo not drawn), 33% (active). On to `CCc1ccc(OCC(=O)Nc2ccc3c(c2)c2ccccc2n3CC)cc1`, for which the survival was 51% (inactive). As to `CC1CCN(CC(=O)Nc2ccc3ccccc3c2)CC1`, the survival was 107% (inactive).

Regarding `Cc1nc(-c2ccc(S(=O)(=O)N3CCN(c4cccc(Cl)c4)CC3)cc2)co1`, the survival is 91% (inactive).

Regarding `O=C(NCC(=O)N1CCCCC1)c1ccccc1`, the survival was 97% (inactive). With `CCOC(=O)c1cc2oc(C)cc2n1CCCN1C(=O)c2ccccc2C1=O`, the survival is 0% (active).

In the case of `COCCCNC(=O)c1oc2c(c1C)-c1nn(Cc3ccccc3Cl)cc1CC2`, the survival was 66% (inactive). In the case of `COc1cc(Cl)c(C)cc1NC(=O)CC(c1ccc(F)cc1)N1Cc2ccccc2C1=O` (stereo not drawn), the survival was 0% (active).
